Values joined by “and” are separate entries in the source; they are usually repeats but may differ in a detail not shown here. Equal entries are not always repeated. Inconclusive results are not listed. Some compounds were tested as several samples or in several runs, with calls that do not always agree. Active and inactive are the calls of the source. How the source made its calls: active means hit-call score of the fitted dose curve at least 0.9, where 1 is the maximum; inconclusive means response in the unintended direction; inactive means score below 0.9.
What follows are compounds tested on xenobiotic metabolism (CYP1A2), CYP1A2 (gene 1544) (assay: CLD_CYP1A2_24hr: CellzDirect (CLD) Gene Expression Assay for xenobiotic metabolism (CYP1A2) at 24 hours (AID 2283683)).
Experimental: CLD_24hr is a cell-based, multiplexed-readout assay that uses hepatocyte, a human liver primary cell, with measurements taken at 24 hours after chemical dosing in a 96-well plate.CLD_CYP1A2_24hr is one of 16 assay component(s) measured or calculated from the CLD_24hr assay. It is designed to make measurements of mRNA induction, a form of inducible reporter, as detected with chemiluminescence signals by Quantitative Nuclease Protection Assay (qNPA) technology.Data from the assay component CLD_CYP1A2_24hr was analyzed at the endpoint, CLD_CYP1A2_24hr, in the positive analysis fitting direction relative to DMSO as the negative control and baseline of activity. Using a type of inducible reporter, gain-of-signal activity can be used to understand changes in the reporter gene as they relate to the gene CYP1A2. Furthermore, this assay endpoint can be referred to as a primary readout. To generalize the intended target to other relatable targets, this assay endpoint is annotated to the cyp intended target family, where subfamily is xenobiotic metabolism.
Human hepatocyte cultures were treated daily for two consecutive days with fresh dosing solutions containing appropriate concentrations of the 320 ToxCast chemicals (chemical identities were blinded to CellzDirect and other ToxCast collaborators), vehicle control (0.2% DMSO), and positive control inducers as summarized in Table 1. Due to the large number of treatment groups and chemicals examined, the ToxCast chemicals were divided into two groups (spanning two independent cultures of hepatocytes from separate donor preparations (Hu778: ToxCast plates 1 and 2; Hu776: ToxCast plates 3 and 4). Each preparation of human hepatocyte cultures was treated with respective vehicle control, medium only control, set of six positive controls/reference chemicals for the five hepatic receptor pathways, and a subset of eight of the ToxCast chemicals (indoxacarb, pyrithiobac-sodium, norflurazon, cyhalofop-butyl, methomyl, thiram, acetochlor, and propiconazole). These replicate data, coupled with internal replicates designed within the blinded ToxCast chemical library, provided additional data to evaluate interindividual differences between hepatocyte preparations and their potential impact on chemical profiles.Cell morphology and integrity were evaluated using phase-contrast microscopy as an indicator of hepatocyte cell health (Tyson & Green, 1987). Cultures for each treatment group (i.e., media, vehicle [0.2% DMSO], positive control inducers [multiple concentrations], and the ToxCast chemicals [multiple concentrations]) were observed and cell morphology was assessed relative to vehicle control cultures at each harvest time point (0, 6, 24, or 48 h). […] Images were evaluated at the conclusion of the study to assess changes in cell integrity and account for the effects of chemical exposure on uncharacteristic changes in concentration-dependent gene expression profiles. The results from these determinations of apparent cytotoxicity were annotated (yes/no) alongside the corresponding qNPA data for reference.At the conclusion of each treatment period, hepatocyte cultures (96-well) were washed with 1 volume of HBSS, lysed by addition of 25 ul ArrayPlate lysis buffer (HTG, Tucson, AZ), and 70 ul/well of Denaturation Oil, denatured by incubation at 95C for 10 min, and frozen at approximately -70C until analysis by nuclease protection assay (qNPA) (Roberts et al., 2007). For qNPA analysis, cell lysates were thawed at 50C for approximately 30 min, qNPA probes were added, and samples were incubated at 95C for 10 min to begin the detection process by denaturing the target RNA, dissociating the duplexes and secondary structure hybridization. At the conclusion of the hybridization period, S1 nuclease reagent was added to each sample to digest all nonprotected nucleotides at 50C for 60-90 min. […]

| Compound | outcome | AC50 |
| --- | --- | --- |
| CNC(=O)ON=CC(C)(C)SC | inactive | – |
| C=CCC1=C(C)C(OC(=O)C2C(C=C(C)C)C2(C)C)CC1=O (stereo not given) | inactive | – |
| O=C(O)c1nc(Cl)ccc1Cl | inactive | 9.48 µM (active) |
| COC(=O)N(OC)c1ccccc1COc1ccn(-c2ccc(Cl)cc2)n1 | – | 0.545 µM (active) |
| COC(=O)C(C)Oc1ccc(Oc2ccc(Cl)cc2Cl)cc1 (stereo not given) | inactive | – |
| COC(=O)C=C(C)OP(=O)(OC)OC | inactive | – |
| COc1nc(C)nc(NC(=O)NS(=O)(=O)c2ccccc2Cl)n1 | inactive | – |
| CNC(=S)S | inactive | – |
| CCCCOC(=O)c1ccccc1C(=O)OCCCC | – | 4.9 µM (active) and 20 µM (active) |
| CCCCNC(=O)n1c(NC(=O)OC)nc2ccccc21 | – | 4.66 µM (active) |
| COc1nc(NC(C)C)nc(NC(C)C)n1 | – | 3.61 µM (active) |
| C=CC1(C)OC(=O)N(c2cc(Cl)cc(Cl)c2)C1=O (stereo not given) | – | 2.47 µM (active) |
| CC1=C(C(=O)Nc2ccccc2)SCCO1 | – | 15.1 µM (active) |
| C#CCOS(=O)OC1CCCCC1Oc1ccc(C(C)(C)C)cc1 (stereo not given) | – | 3.11 µM (active) |
| CC(C)C1(C)N=C(c2nc3ccccc3cc2C(=O)O)NC1=O (stereo not given) | inactive | – |
| CCOc1cc(Oc2ccc(C(F)(F)F)cc2Cl)ccc1[N+](=O)[O-] | – | 5.69 µM (active) |
| COc1nc(C)nc(NC(=O)NS(=O)(=O)c2ccccc2CCC(F)(F)F)n1 | inactive | 1.7 µM (active) and 11 µM (active) |
| CCc1nn(C)c(C(=O)NCc2ccc(C(C)(C)C)cc2)c1Cl | inactive | – |
| Fc1ccc(Oc2ccnc3cc(Cl)cc(Cl)c23)cc1 | – | 2.84 µM (active) |

| Compound | outcome | AC50 |
| --- | --- | --- |
| CCCCNC(=O)OCC#CI | inactive | – |
| CC(C)Oc1cc(-n2nc(C(C)(C)C)oc2=O)c(Cl)cc1Cl | – | 4.14 µM (active) |
| COC(=O)c1ccccc1C(=O)OC | inactive | – |
| N#Cc1cc(Br)c(O)c(Br)c1 | – | 33.4 µM (active) |
| Cc1ccc(-c2c(Cl)nc(C#N)n2S(=O)(=O)N(C)C)cc1 | – | 0.521 µM (active) |
| CON(C)C(=O)Nc1ccc(Cl)c(Cl)c1 | – | 1.29 µM (active) |
| Cc1c(F)c(F)c(COC(=O)C2C(/C=C(\Cl)C(F)(F)F)C2(C)C)c(F)c1F (stereo not given) | inactive | – |
| N#CC(CCc1ccc(Cl)cc1)(Cn1cncn1)c1ccccc1 (stereo not given) | – | 1.24 µM (active) |
| OC(c1ccc(Cl)cc1)(c1cncnc1)c1ccccc1Cl (stereo not given) | inactive | – |
| CCCCC(CC)COC(=O)c1ccccc1C(=O)OCC(CC)CCCC (stereo not given) | inactive | – |
| C=CCC1=C(C)[C@@H](OC(=O)[C@@H]2[C@@H](C=C(C)C)C2(C)C)CC1=O | inactive | – |
| Oc1ccccc1-c1ccccc1 | – | 20 µM (active) |
| CCNc1nc(Cl)nc(NC(C)C)n1 | – | 3.11 µM (active) |
| O=C(O)COc1nc(Cl)c(Cl)cc1Cl | inactive | – |
| O=C(Nc1ccccc1)Nc1ccnc(Cl)c1 | – | 7.19 µM (active) |
| COP(=S)(OC)Oc1nc(Cl)c(Cl)cc1Cl | – | 4.43 µM (active) |
| CCNc1nc(Cl)nc(NCC)n1 | – | 5.26 µM (active) |
| CCOC(=O)CC(SP(=S)(OC)OC)C(=O)OCC (stereo not given) | – | 8.3 µM (active) |
| COc1cnc(OC)n2nc(NS(=O)(=O)c3c(OCC(F)F)cccc3C(F)(F)F)nc12 | inactive | – |

— PubChem BioAssay (EPA / NIEHS)
